For 67 molecules, INHIBITION results are on record in ChEMBL document CHEMBL4513216, “Probing the Open Global Health Chemical Diversity Library for Multistage-Active Starting Points for Next-Generation Antimalarials” (ACS Infect Dis, 2020).

The campaign covered roughly 69,000 compounds. About 8,600 (12%) showed an effect of 50% or more. This excerpt belongs to a sample that is enriched for strong results.

For this assay, the system named is Plasmodium berghei. The assay is described as follows: Screen against P. berghei liver stage (PbLuc), transformed with Luciferase, at 10uM. It is filed as functional, HepG2. The note with it: tested at 10 uM.
For the molecule `CCC(C)NC(=O)c1nnn(-c2ccc(Br)cc2)n1` (configuration not stated), the INHIBITION is recorded as -10.6%.

Regarding `COCC(=O)N1CCCn2c(CN3CCCC3)nnc2C1`, the INHIBITION is on record as 56.6%.

For the molecule `CCCN1CCN(Cc2cccc(OC)c2)[C@H]2CS(=O)(=O)C[C@H]21`, the INHIBITION is on record as 53.2%.

On to `Cc1nc(N2CCC3(CCOC3)C2)c2cc[nH]c2n1` (configuration not stated), for which the INHIBITION worked out at 71.1%.

Take `N#Cc1cc(S(N)(=O)=O)ccc1N1CCN(c2ccccc2)CC1`: the INHIBITION came out at -33.7%.

Take `CCOc1ccc(Cl)cc1NC(=O)N1CCC(n2cncn2)CC1`: the INHIBITION is 47%.

In the case of `CC(C)Cc1nnc2sc(-c3cc(C(C)C)n[nH]3)nn12`, the INHIBITION is on record as 46.6%.

Regarding `O=C(NC[C@]12COC[C@H]1CN(CC1CCOCC1)C2)c1ccco1`, the INHIBITION came to 3.11%.

`Cc1ccc(CN2CCC3(CCN(S(=O)(=O)c4ccccc4)C3)C2)o1` (configuration not stated): the INHIBITION is given as 56.8%.

With `OCc1cc2ccccc2nc1NCC1CCN(CC(F)(F)F)C1` (configuration not stated), the INHIBITION was found to be 63.8%.

For the molecule `Cn1ccnc1C1CCCN(C(=O)c2cc(F)cc(F)c2)C1` (configuration not stated), the INHIBITION is reported as 48.2%.

`O=c1cc(CN(Cc2ccco2)C2CC2)nc2ccc(Br)cn12`: the INHIBITION is 9.65%.

As to `COc1ccccc1-c1cc(C(=O)Nc2nc[nH]n2)[nH]n1`, the INHIBITION was -36%.

Turning to `CCc1nccn1CC(=O)N1C[C@@H]2CC[C@H]1CN(c1ncccn1)C2`, the INHIBITION amounted to -22.4%.

Take `Cc1cnn(-c2cccc(N3CCCCC3)n2)c1`: the INHIBITION was 39.3%.

On to `Cc1ocnc1CNC(=O)Nc1ccc(N2CCOC(C)C2)cc1` (configuration not stated), for which the INHIBITION is given as 25.8%.

Consider `O=C(c1ccccc1)N1CCCN(C(=O)c2ncncc2Cl)CC1`, for which the INHIBITION is 74%.

On to `CC(C)CCC(=O)NCc1ccc(N2CCCCC2)cc1`, for which the INHIBITION is 15.5%.

`Cn1cc(C(=O)N[C@@H]2CN(Cc3cccnc3)[C@@H]3CCCO[C@@H]32)cn1`: the INHIBITION is 3.25%.

In the case of `COc1ccc(CNC(=O)CCc2c(C)noc2C)cc1F`, the INHIBITION came out at -4.93%.

In the case of `Cn1cc(CN2CCCC(CCc3ccccc3C(F)(F)F)C2)cn1` (configuration not stated), the INHIBITION came to 43%.

For the molecule `CCn1nc(C)c(C(=O)N2CCC(Nc3ccc(C)nn3)CC2)c1C`, the INHIBITION is 17.5%.

Take `Cc1ccccc1SC1CCN(C(=O)C2CNCC(=O)N2)CC1` (configuration not stated): the INHIBITION amounted to 1.37%.

`Cc1c(Cn2cc(Cl)c(N)n2)cnn1C`: the INHIBITION is reported as 17.8%.

Take `COc1cccc(C(=O)N2CCCCC2c2nccs2)c1OC` (configuration not stated): the INHIBITION came to -7.35%.

Turning to `Cc1cc(C)c(CNC(=O)N2CCCC2c2ccc(F)cc2)c(=O)[nH]1` (configuration not stated), the INHIBITION is 34.7%.

As to `O=C(COc1ccc(C(F)(F)F)cc1)N1CCOCC1c1ncon1` (configuration not stated), the INHIBITION worked out at 11.9%.

In the case of `CN1CC(C(=O)NCc2ccnc(-n3cccn3)c2)CC1=O` (configuration not stated), the INHIBITION is listed as -0.7%.

Regarding `CC(C)OC(=O)N1CCCC(c2nccn2Cc2ccncc2)C1` (configuration not stated), the INHIBITION is on record as 50.3%.

As to `CC(=O)N1CC(=O)N(c2ccccc2)CC12CCN(Cc1nccs1)C2` (configuration not stated), the INHIBITION is on record as -0.912%.

`COc1cccc(CC(=O)N2CCC3(CC2)OCCCC3O)c1OC` (configuration not stated): the INHIBITION is 69.7%.

For `CC1(C)Cc2ccccc2-c2nc(NCCO)[nH]c(=O)c21`, the INHIBITION came out at -4.74%.

Regarding `CCOC(C)c1nccn1Cc1cc(C)on1` (configuration not stated), the INHIBITION came to 26.4%.

`O=C(Cn1c(=O)oc2ccccc21)NCC1(O)CCc2ccccc21` (configuration not stated): the INHIBITION came out at -27.3%.

As for `O=c1c(=CS(=O)(=O)Nc2ccc(Cl)cc2)[nH]c(=O)n2cccc12`, the INHIBITION is recorded as -51.6%.

For `CCN1CCN(C2CCN(CC(=O)NCC(F)(F)F)CC2)C1=O`, the INHIBITION is recorded as -3.2%.

For `CSC1(CNC(=O)NC(C)c2ccc(F)c(F)c2)CCOCC1` (configuration not stated), the INHIBITION is recorded as 65.3%.

As to `Cc1ccc(C(C)NCc2c(C(C)C)nn(C)c2N2CCOCC2)o1` (configuration not stated), the INHIBITION is recorded as 7.27%.

With `COc1ccc(CSc2nnc(N)n2C2CC2)cc1Cl`, the INHIBITION came to 46.3%.

Turning to `CC(C)Oc1cc(N2CCN(Cc3ccsc3)C(CCO)C2)nc(N)n1` (configuration not stated), the INHIBITION was determined as 49.4%.

Regarding `CCc1ccc(C(=O)O)cc1S(=O)(=O)N(C)c1cccc(C#N)c1`, the INHIBITION is 24.4%.

Consider `Cc1nn(C)c2sc(C(=O)N3CCCC(n4ccnc4C)C3)cc12` (configuration not stated), for which the INHIBITION was 28.4%.

For `CC(=O)N1CCC(c2nnc3ccc(C(=O)NC(C)C)cn23)C1` (configuration not stated), the INHIBITION is 42.6%.

Take `CN(C)C(=O)NCc1ncn2c1CN(Cc1cccs1)CCC2`: the INHIBITION is given as 52.3%.

Consider `Cc1ccc(C(=O)Nc2ccc(N3CCC(O)CC3)c(C#N)c2)s1`, for which the INHIBITION turned out to be 17.6%.

On to `CNC(=O)CNCc1c[nH]nc1-c1cc2ccccc2o1`, for which the INHIBITION came to 1.51%.

In the case of `Cc1ccc(-c2nnc(CN3CC(n4cc(C)cn4)C3)o2)cc1`, the INHIBITION was -9.72%.

On to `COC(=O)CNC(=O)c1nc(Br)sc1C(C)C`, for which the INHIBITION is reported as 45.3%.

Take `CCc1nc(Cn2c(=O)n(C)c3ccccc32)no1`: the INHIBITION is reported as 45.2%.

For the molecule `Cc1cc(C)n2ncc(CN3CCC(n4cc(CCO)nn4)CC3)c2n1`, the INHIBITION stood at 58.6%.

`COCCN1CCN(CC2CCCCO2)CC1` (configuration not stated): the INHIBITION was determined as 51.7%.

Take `CCn1ccc(-c2cc(NCCCOc3cccc(C)c3)nc(C)n2)n1`: the INHIBITION is given as 75.9%.

As to `COc1ccc(C(C)Nc2ncnc3c2NC(=O)CN3)cc1` (configuration not stated), the INHIBITION is reported as 8.49%.

Turning to `COCCN1C[C@@H]2CCCO[C@@H]2[C@H](NC(=O)c2cnccn2)C1`, the INHIBITION is -17%.

Regarding `CN1CCN(C=C2N=C(c3cc(-c4ccccc4F)n[nH]3)ON2)CC1`, the INHIBITION is on record as 49.4%.

Consider `CN(CC(=O)N1CCc2[nH]c3ccc(F)cc3c2C1)CC1OCCO1`, for which the INHIBITION amounted to 22.9%.

For `c1ccc2ncc(CC3CCNCC3)cc2c1`, the INHIBITION amounted to -0.232%.

With `Oc1ccc2oc3c(c2c1CN1CCOCC1)CCCC3`, the INHIBITION was -115%.

On to `CCn1c(=O)c2sccc2n(CC(=O)Nc2cccc(Cl)c2)c1=O`, for which the INHIBITION was 33.3%.

With `CSCCC(NC(=O)c1ccccc1)C(=O)N(C)Cc1ccsc1` (configuration not stated), the INHIBITION is listed as 16.1%.

For the molecule `COc1ccc(C(=O)NC2CC2)c(OC)c1`, the INHIBITION is given as 23.6%.

For `CSCC(C)(O)CNS(=O)(=O)c1cccc(Cl)c1` (configuration not stated), the INHIBITION is listed as -33.5%.

As for `COc1cc(S(=O)(=O)N2CCc3ccc(F)cc32)cc(C(=O)O)c1OC`, the INHIBITION stood at 42.9%.

On to `CC(=O)N1CCC(c2nccnc2Nc2cnccn2)CC1`, for which the INHIBITION was -21.6%.

Consider `Cc1nccn1C1CCCN(C(=O)c2ccc3c(c2)OCCCO3)C1` (configuration not stated), for which the INHIBITION is 47%.

`Cc1cc(CN2CCOC(CN(C)C)C2)no1` (configuration not stated): the INHIBITION is given as 53.8%.

Take `COCCOC(=O)N1CCn2nc(CN(C)Cc3nccs3)cc2C1`: the INHIBITION is on record as 36.7%.
